According to PubChem BioAssay (Tox21):
Values without a mark were called inactive. Entries that show only a call come without a potency. Active and inactive are the calls of the source. The call rests on the fitted dose curve.

Molecular target: Muscarinic acetylcholine receptor M1 (Homo sapiens) (UniProt P11229)
Test: Cholinergic receptor muscarinic 1 (CHRM1) small molecule agonists, cell-based qHTS assay (AID 1963589); further: nearly all actives have a fitted effect of over 35% in size
Details: CHRM1-CHO cells, agonist mode, calcium flux fluorescence; series mostly up to 76.8 µM
Text: National Center for Advancing Translational Sciences [NCATS]
Division of Preclinical Innovation [DPI]
U.S. Environmental Protection Agency [EPA]
National Institutes of Environmental Health Sciences [NIEHS]
National Toxicology Program [NTP]
U.S. Food and Drug Administration [FDA]
The CHRM1 is a muscarinic receptor. This receptor plays a crucial role in learning and memory processes and has long been identified as a promising therapeutic target for the improvement of cognitive decline in Alzheimer's disease (AD). The CHRM1-CHO cell line stably expressing human muscarinic acetylcholine receptor M1 (CHRM1) can be used for screening agonists and antagonists of interactions between CHRM1 and its ligands. The CHRM1-CHO Calcium Flux Assay is a homogeneous fluorescence-based assay for detecting the intracellular calcium level using FDSS kinetic plate reader system.
CHRM1-CHO cells were dispensed at 1000 cells/3uL/well in 1536-well black-clear bottom plates using a Multidrop Dispenser. After the assay plates were incubated at a 37 C/5% CO2 incubator for 18 h, 3 uL of Dye Loading Buffer was transferred to the assay plate by a Flying Reagent Dispenser. The assay plates were incubated at 37 C for 1h. For agonist mode, 23 nL of compounds dissolved in DMSO, positive controls or DMSO only was transferred to the assay plate by a pin tool. […] Each test compound was measured at 15 concentrations in three independent runs.

Chain of Muscarinic acetylcholine receptor M1 (Homo sapiens) (P11229 whole entry, looked up): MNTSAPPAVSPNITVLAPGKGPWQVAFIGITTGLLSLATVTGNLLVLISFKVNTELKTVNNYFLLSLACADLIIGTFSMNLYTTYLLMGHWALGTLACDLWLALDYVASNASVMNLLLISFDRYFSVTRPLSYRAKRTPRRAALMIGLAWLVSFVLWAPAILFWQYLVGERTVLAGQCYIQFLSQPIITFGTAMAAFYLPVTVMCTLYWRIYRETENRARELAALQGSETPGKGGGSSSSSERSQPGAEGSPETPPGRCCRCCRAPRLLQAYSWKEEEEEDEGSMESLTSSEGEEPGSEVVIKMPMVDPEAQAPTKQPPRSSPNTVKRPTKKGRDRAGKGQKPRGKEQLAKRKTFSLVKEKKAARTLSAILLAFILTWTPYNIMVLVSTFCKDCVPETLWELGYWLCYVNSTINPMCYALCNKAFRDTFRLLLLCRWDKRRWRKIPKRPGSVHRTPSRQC

SMILES | Potency | activation
CCOCC(C)O (stereo not given) | inactive | –
O=C1c2ccccc2C(=O)N1SC1CCCCC1 | inactive | –
CC(CC=O)c1ccccc1 (stereo not given) | inactive | –
OC[C@H]1O[C@@H]2O[C@H]3[C@H](O)[C@@H](O)[C@@H](O[C@H]4[C@H](O)[C@@H](O)[C@@H](O[C@H]5[C@H](O)[C@@H](O)[C@@H](O[C@H]6[C@H](O)[C@@H](O)[C@@H](O[C@H]7[C@H](O)[C@@H](O)[C@@H](O[C@H]8[C@H](O)[C@@H](O)[C@@H](O[C@H]9[C@H](O)[C@@H](O)[C@@H](O[C@H]1[C@H](O)[C@H]2O)O[C@@H]9CO)O[C@@H]8CO)O[C@@H]7CO)O[C@@H]6CO)O[C@@H]5CO)O[C@@H]4CO)O[C@@H]3CO | inactive | –
CC(=O)c1ccc([N+](=O)[O-])cc1 | inactive | –
Cc1cc2c(cc1CC(=O)c1sccc1S(=O)(=O)Nc1onc(C)c1Cl)OCO2 | inactive | –
CCc1ccc2c(c1)C(=O)c1ccccc1C2=O | inactive | –
NC(=O)c1ccccc1 | inactive | –
CCN(CC)CCNc1ccc(CO)c2sc3ccccc3c(=O)c12 | inactive | –
CN1CCC(OC(c2ccccc2)c2ccccc2)CC1 | inactive | –
Cc1cccc(NC(=S)N(C)C)c1 | inactive | –
CC(O)C1CCCCC1 (stereo not given) | inactive | –
CCCCCCCCCCCCCCOS(=O)(=O)O | inactive | –
Cc1ccc(O)c(C(=O)c2ccccc2)c1 | inactive | –
O=C(NN1CCCC1)NS(=O)(=O)c1ccc(Cl)cc1 | inactive | –
CN1CC[C@H](c2c(O)cc(O)c3c(=O)cc(-c4ccccc4Cl)oc23)[C@H](O)C1 | inactive | –
CN(C)[C@@H]1C(=O)C(C(N)=O)=C(O)[C@@]2(O)C(=O)C3=C(O)c4c(O)cccc4C[C@H]3C[C@@H]12 | inactive | –
O=c1[nH]sc2ccccc12 | inactive | –
CC(C)CC(C)(C)C | inactive | –
CCCCCCCC/C=C\CCCCCCCC(=O)OCC | inactive | –

SMILES | Potency | activation
CCCCNC1CC(C)(C)NC(C)(C)C1 | inactive | –
O=c1[nH][nH]c2ccccc12 | inactive | –
Cc1ccc(Nc2nccc(N(C)c3ccc4c(C)n(C)nc4c3)n2)cc1S(N)(=O)=O | inactive | –
O=C(/C=C/c1ccccc1)NCCO | inactive | –
CCN(CCC#N)c1ccccc1 | inactive | –
CC(=O)OC(C)OC(C)=O | inactive | –
N#CCCN(CCO)CCO | inactive | –
CC(C)CCOC(=O)/C=C/c1ccccc1 | inactive | –
CC(C)(C)c1ccc(OCC2CO2)cc1 (stereo not given) | inactive | –
Nc1c(Cl)cc(Cl)cc1[N+](=O)[O-] | inactive | –
Cc1cccc(Nc2ccccc2)c1 | inactive | –
C[C@@H]1CN(c2c(F)c(F)c3c(=O)c(C(=O)O)cn(C4CC4)c3c2F)C[C@H](C)N1 | – | -1.01% [at 15.8 µM]
O=C1NC2CCCCN2C12CCN(CCCN1c3ccccc3CCc3ccc(Cl)cc31)CC2 (stereo not given) | inactive | –
O=C(CC(=O)c1ccccc1)c1ccccc1 | inactive | –
CNC1CCCN(c2c(F)cc3c(=O)c(C(=O)O)cn(C4CC4)c3c2OC)C1 (stereo not given) | inactive | –
C=C(C)C(=O)OCCO | inactive | –
c1ccc(B(c2ccccc2)c2ccccc2)cc1 | inactive | –
O=[N+]([O-])c1ccc(NCCO)c(OCCO)c1 | inactive | –
CC(=O)OCCC(C)CC(C)(C)C (stereo not given) | inactive | –
CC1(C)O[C@@H]2C[C@H]3[C@@H]4CCC5=CC(=O)C=C[C@]5(C)[C@H]4[C@@H](O)C[C@]3(C)[C@]2(C(=O)CO)O1 | inactive | –
